The nature of experiment [1]: NCI Yeast Anticancer Drug Screen. Data for the rad50 strain (AID 155).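 Also: 0% = growth of vehicle-only cultures of the same strain.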 The conditions noted are these: S. cerevisiae rad50 strain growth inhibition; at 50.0 µM; hits give high values. The method, boiled down:
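Compounds were tested on a yeast strain with an engineered DNA damage repair alteration; the reported value is growth inhibition normalised to vehicle treatment.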

The nature of experiment [2]: NCI Yeast Anticancer Drug Screen. Data for the mec2-1 strain (AID 157). Conditions: S. cerevisiae mec2-1 strain, at 50.0 µM, hits give high values. A digest of the protocol:
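Test agents were screened against the mec2-1 yeast strain, with defined DNA repair or cell cycle alteration. Growth was scored as inhibition against vehicle-only controls.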

Experiment [3] is described as follows: NCI Yeast Anticancer Drug Screen. Data for the sgs1 mgt1 strain (AID 161).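 Also: 0% = growth of cultures given vehicle only.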 The conditions noted are these: S. cerevisiae sgs1 mgt1 strain, at 50.0 µM, hits give high values. The method, boiled down: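 Inhibition of yeast growth, normalised to vehicle-treated controls, is reported for a strain bearing genetic alterations in DNA damage repair.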
Experiment [4] is described as follows: NCI Yeast Anticancer Drug Screen. Data for the cln2 rad14 strain (AID 165).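 Also: 0% = growth equal to vehicle treated cultures.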 The conditions noted are these: S. cerevisiae cln2 rad14 strain, at 50.0 µM, hits give high values. The method, boiled down: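 Growth of compound-exposed yeast (cln2 rad14 genotype) measured and expressed as inhibition relative to vehicle.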
Experiment [5] is described as follows: NCI Yeast Anticancer Drug Screen. Data for the bub3 strain (AID 167). The conditions noted are these: S. cerevisiae bub3 mutant strain, at 50.0 µM, hits give high values. A digest of the protocol: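 Growth of a checkpoint-deficient yeast mutant is measured after compound exposure. Values represent inhibition relative to vehicle.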
A short description of experiment [6]: NCI Yeast Anticancer Drug Screen. Data for the mlh1 rad18 strain (AID 175). The conditions noted are these: S. cerevisiae mlh1 rad18 strain growth inhibition; at 50.0 µM; hits give high values. A digest of the protocol: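 In this whole-cell yeast screen, a strain with altered DNA damage repair is challenged with compound, and its growth is measured against matched vehicle-treated controls.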

About 79,000 compounds went through this panel and 15% of them were active in at least one assay; those are over-represented in the sample as a whole. Values without a mark were called inactive. The source made the active and inactive calls. Rule as the data show it: active = growth inhibition above about 70%; inactive = the rest.

As to `O=C(Cc1ccccc1)NCc1ccccc1`, the growth inhibition in experiment [1] is -1.7%; in experiment [2], -7.15%; in experiment [3], 13.9%; in experiment [4] it was -3.3%; in experiment [5], 2.55%; in experiment [6] it was 8.7%.

Consider `CC1CCC(C(C)C)C(NC(=O)c2cccnc2)C1` (stereo not given), for which the growth inhibition was 8.3% in experiment [1]; -7.45% in experiment [2]; -2.75% in experiment [3]; 13.9% in experiment [4]; 14.4% in experiment [5]; 8.75% in experiment [6].

For the compound `CCc1cc(C(C)(C)C)c(O)c(C(C)(C)C)c1`, the growth inhibition was 33.6% in experiment [1]; 9.65% in experiment [2]; 6.25% in experiment [3]; 25.2% in experiment [4]; 8.4% in experiment [5]; 35.4% in experiment [6].

With `CCOC(=O)c1cnc2ccccn2c1=O`, the growth inhibition in experiment [1] was 5.15%; in experiment [2] it was 6.15%; in experiment [3], 7.3%; in experiment [4] it was 7.2%; in experiment [5], -18%; in experiment [6], -2.25%.

Take `COc1cc(Br)c(C=O)cc1OC`: the growth inhibition in experiment [1] is 10.5%; in experiment [2], 22.9%; in experiment [3], 13.6%; in experiment [4], -16.1%; in experiment [5], 2.95%; in experiment [6], 5.5%.

In the case of `CCN(CC)c1ccc(N=C2C=C(C(=O)Nc3ccc(C(=O)O)cc3)C(=O)c3ccccc32)c(C)c1`, the growth inhibition is -10.2% in experiment [1]; -25% in experiment [2]; -16.9% in experiment [3]; 0.9% in experiment [4]; -0.65% in experiment [5]; -18.2% in experiment [6].

Take `Nc1nc(=O)n(C2CCC(CO)O2)cc1F` (stereo not given): the growth inhibition in experiment [1] was 34.7%; in experiment [2] it was 18.1%; in experiment [3], 16.2%; in experiment [4] it was -2.65%; in experiment [5] it was 10.5%; in experiment [6], 5.05%.

In the case of `O=C1NC(CN2CCCC(O)C2)C(=O)NC1CN1CCCC(O)C1` (stereo not given), the growth inhibition is 2% in experiment [1]; 9.35% in experiment [2]; 13.3% in experiment [3]; -22.8% in experiment [4]; -4.45% in experiment [5]; 7.6% in experiment [6].

In the case of `COC1CC(OC2C(C)OC(OC3C(C)OC(OC4C(C)OC(O[C@H]5CC[C@@]6(C)C(=CC[C@]7(O)[C@@H]6C[C@@H](OC(=O)/C=C/c6ccccc6)[C@@]6(C)[C@]7(O)CC[C@@]6(O)C(C)=O)C5)CC4OC)CC3OC)CC2OC)OC(C)C1O` (stereo not given in full), the growth inhibition in experiment [1] is 31%; in experiment [2], 19.2%; in experiment [3] it was 5.35%; in experiment [4], 25.9%; in experiment [5], 7.15%; in experiment [6], -27.6%.

Consider `CCCCCCCCCCCCOc1ccc(C(C)(C)C)cc1`, for which the growth inhibition is -12.2% in experiment [1]; -12.8% in experiment [2]; -22.1% in experiment [3]; 7.85% in experiment [4]; -36.8% in experiment [5]; -11.7% in experiment [6].

As for `O=c1c2cccnc2ncn1CCN1CCCC1`, the growth inhibition was 5.25% in experiment [1]; -11.6% in experiment [2]; -3.5% in experiment [3]; 8.4% in experiment [4]; -1.8% in experiment [5]; 21.1% in experiment [6].

Take `Nc1nc2c(c(=O)[nH]1)CN(c1ccc(S(N)(=O)=O)cc1)CN2`: the growth inhibition in experiment [1] was 25.9%; in experiment [2] it was -24.6%; in experiment [3] it was 0.5%; in experiment [4], -7.45%; in experiment [5] it was -26.4%; in experiment [6] it was -12.3%.

Regarding `O=[S@]1Nc2cc(N=Nc3ccccc3)ccc2S1`, the growth inhibition was -3.45% in experiment [1]; 16.1% in experiment [2]; 0.15% in experiment [3]; -10.5% in experiment [4]; -5.05% in experiment [5]; -12.1% in experiment [6].

For `CCC(=O)C(C)C(=O)CCC(=O)Nc1cc(Cl)ccc1Cl` (stereo not given), the growth inhibition in experiment [1] is 21.4%; in experiment [2] it was 18.5%; in experiment [3], 18.6%; in experiment [4], 20.2%; in experiment [5], 18.1%; in experiment [6] it was 19.6%.

Consider `Cc1ccc(-n2cnc3c(N/N=C4\SCC(=O)N4c4ccccc4)ncnc32)cc1`, for which the growth inhibition in experiment [1] is 41.2%; in experiment [2], 17.6%; in experiment [3] it was 40.2%; in experiment [4], 15.1%; in experiment [5], 49.2%; in experiment [6] it was 35%.

`Cc1cccc[n+]1CC(=O)c1ccccc1[N+](=O)[O-]`: the growth inhibition is -5% in experiment [1]; 6.85% in experiment [2]; -3.3% in experiment [3]; -6.55% in experiment [4]; -20.6% in experiment [5]; 8.1% in experiment [6].

For the compound `CN(C)Cc1cccc(-c2ccccc2)c1O`, the growth inhibition was 21.8% in experiment [1]; -4.9% in experiment [2]; 12% in experiment [3]; -15.8% in experiment [4]; 5.3% in experiment [5]; 17.2% in experiment [6].

In the case of `CCCCCC(CN(C)C)C(=O)CC(SCC)c1ccccc1` (stereo not given), the growth inhibition in experiment [1] was 27.7%; in experiment [2], 20.4%; in experiment [3] it was 8.85%; in experiment [4], 1.05%; in experiment [5], 18.6%; in experiment [6], 16.8%.

Take `O=C(CCN1CCCCC1)c1cc(Cl)ccc1Cl`: the growth inhibition in experiment [1] is 88.4% (active); in experiment [2] it was 68.4%; in experiment [3], 93.1% (active); in experiment [4] it was 62.5%; in experiment [5], 91% (active); in experiment [6] it was 80.2% (active).

With `Cc1cccc(NS(=O)(=O)c2ccc(Cl)cc2)c1C`, the growth inhibition in experiment [1] was 98.5% (active); in experiment [2], 98.3% (active); in experiment [3], 98.2% (active); in experiment [4], 98.3% (active); in experiment [5], 98.4% (active); in experiment [6] it was 98.7% (active).

Values taken from PubChem BioAssay (NCI).
